The target of test [1] is Retinoic acid receptor RXR-alpha (Homo sapiens) (UniProt P19793). In words: ATG_RXRa_TRANS: Attagene TRANS-FACTORIAL HepG2 Assay for human Retinoid X Receptor alpha (RXRa) (AID 2283012). The procedure, abridged:
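Transient transfection of human HepG2 with multiple GAL4-UAS reporter constructs; 24 h compound exposure; total RNA isolated, reverse-transcribed, PCR-amplified, 6-FAM labelled, HpaI-cut, resolved by capillary electrophoresis. Positive-direction fit versus DMSO.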

Test [2] deals with human Retinoid X Receptor beta (RXRb), RXRB (gene 6257) (UniProt P28702). The test is described as follows: ATG_RXRb_TRANS: Attagene TRANS-FACTORIAL HepG2 Assay for human Retinoid X Receptor beta (RXRb) (AID 2283013). The method, boiled down: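 Transfect HepG2 with GAL4-UAS multi-reporter constructs (chimeric NR-Gal4, TRANS format); dose compound 24 h; isolate RNA, RT-PCR, FAM primer extension, HpaI digest; quantify by capillary electrophoresis; positive direction vs DMSO.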
Chain of human Retinoid X Receptor beta (RXRb), RXRB (gene 6257) (P28702 whole entry, looked up, the tested form may be a part): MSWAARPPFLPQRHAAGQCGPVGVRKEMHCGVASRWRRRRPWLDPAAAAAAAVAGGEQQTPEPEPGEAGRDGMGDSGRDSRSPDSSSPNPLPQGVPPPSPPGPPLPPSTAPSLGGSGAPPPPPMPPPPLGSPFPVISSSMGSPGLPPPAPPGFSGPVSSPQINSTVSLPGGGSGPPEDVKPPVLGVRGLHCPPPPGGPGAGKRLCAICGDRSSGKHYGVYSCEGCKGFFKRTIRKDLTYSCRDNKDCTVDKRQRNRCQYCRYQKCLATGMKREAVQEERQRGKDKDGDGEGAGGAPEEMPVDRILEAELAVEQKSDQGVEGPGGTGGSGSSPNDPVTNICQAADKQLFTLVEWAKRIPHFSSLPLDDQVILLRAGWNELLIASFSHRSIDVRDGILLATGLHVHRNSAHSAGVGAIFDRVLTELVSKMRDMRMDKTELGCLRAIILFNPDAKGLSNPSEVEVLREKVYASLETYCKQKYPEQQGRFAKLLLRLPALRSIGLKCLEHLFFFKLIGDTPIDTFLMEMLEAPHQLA

The target of test [3] is human Thyroid Receptor alpha (THRa1), THRA (gene 7067) (UniProt P10827). The test is described as follows: ATG_THRa1_TRANS: Attagene TRANS-FACTORIAL HepG2 Assay for human Thyroid Receptor alpha (THRa1) (AID 2283014). The method, boiled down: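 Reporter transcript induction, read by capillary electrophoresis of 6-FAM-labelled RT-PCR products, reflects activity of a transfected THRa1-Gal4 fusion in HepG2 liver cells. Cells were dosed for 24 h; activity was fitted in the positive direction against DMSO.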
Chain of human Thyroid Receptor alpha (THRa1), THRA (gene 7067) (P10827 whole entry, looked up, the tested form may be a part): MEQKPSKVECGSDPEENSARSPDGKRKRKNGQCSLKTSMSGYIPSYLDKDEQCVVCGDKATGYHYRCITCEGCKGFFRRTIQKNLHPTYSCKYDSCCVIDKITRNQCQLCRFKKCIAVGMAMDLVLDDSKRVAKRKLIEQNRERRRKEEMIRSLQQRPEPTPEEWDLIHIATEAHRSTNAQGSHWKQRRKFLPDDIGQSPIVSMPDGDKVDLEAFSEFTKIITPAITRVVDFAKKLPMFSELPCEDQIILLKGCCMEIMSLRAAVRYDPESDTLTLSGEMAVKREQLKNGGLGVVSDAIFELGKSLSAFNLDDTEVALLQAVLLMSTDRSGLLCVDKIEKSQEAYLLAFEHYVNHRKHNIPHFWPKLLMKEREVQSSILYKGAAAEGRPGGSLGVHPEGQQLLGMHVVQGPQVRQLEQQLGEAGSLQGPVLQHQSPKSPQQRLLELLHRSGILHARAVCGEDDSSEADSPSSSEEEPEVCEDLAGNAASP

Read-out in test [4]: E-selectin (Homo sapiens) (UniProt P16581)
The test is described as follows: BSK_3C_Eselectin: BioMAP Diversity Plus: 3C Assay for Eselectin Biomarker Activity (AID 2283015; active = hit-call score of the fitted dose curve at least 0.9, where 1 is the maximum; inactive = score below 0.9;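 for outcome: cell surface E-selectin protein quantified by ELISA 24 h after dosing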). Conditions: primary human endothelial cells (HUVEC); actives raise or lower the signal. The method, boiled down:
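ELISA read-out of E-selectin on endothelial monolayers after 24 h chemical treatment. Human umbilical vein primary cells served as the system, with DMSO defining baseline activity for bidirectional fitting.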

Read-out in test [5]: Interleukin-1 alpha (IL1a), IL1A (gene 3552)
In words: BSK_BE3C_IL1a: BioMAP Diversity Plus: BE3C Assay for Interleukin-1 alpha (IL1a) Biomarker Activity (AID 2283016; active = hit-call score of the fitted dose curve at least 0.9, where 1 is the maximum; inactive = score below 0.9). Conditions: primary human bronchial epithelial cells; actives raise or lower the signal. The method, boiled down:
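BE3C primary human bronchial epithelium; cpd 24 h; IL-1a by ELISA; bidirectional fit vs DMSO; parallel SRB (0.1% SRB, 10% TCA fix, 560 nm) for cytotoxicity.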

Read-out in test [6]: Monocyte Chemoattractant Protein-1 (MCP1), CCL2 (gene 6347)
The test is described as follows: BSK_3C_MCP1: BioMAP Diversity Plus: 3C Assay for Monocyte Chemoattractant Protein-1 (MCP1) Biomarker Activity (AID 2283017; active = hit-call score of the fitted dose curve at least 0.9, where 1 is the maximum; inactive = score below 0.9). Conditions: primary human endothelial cells (HUVEC); actives raise or lower the signal. The procedure, abridged: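 ELISA read-out of MCP-1 from human umbilical vein endothelial cell cultures harvested 24 h post-dosing. Gain or loss of signal was fitted relative to DMSO.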

Read-out in test [7]: Monocyte Chemoattractant Protein-1 (MCP1), CCL2 (gene 6347)
The test is described as follows: BSK_4H_MCP1: BioMAP Diversity Plus: 4H Assay for Monocyte Chemoattractant Protein-1 (MCP1) Biomarker Activity (AID 2283018; active = hit-call score of the fitted dose curve at least 0.9, where 1 is the maximum; inactive = score below 0.9). Conditions: primary human endothelial cells (HUVEC); actives raise or lower the signal. The procedure, abridged:
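ELISA read-out of MCP-1 from human vascular endothelial primary cells taken at 24 hours after compound exposure. Activity was fitted in both directions relative to DMSO, which served as negative control.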

Read-out in test [8]: Human Leukocyte Antigen - DR isotype (HLADR), HLA-DRA (gene 3122)
The test is described as follows: BSK_3C_HLADR: BioMAP Diversity Plus: 3C Assay for Human Leukocyte Antigen - DR isotype (HLADR) Biomarker Activity (AID 2283019; active = hit-call score of the fitted dose curve at least 0.9, where 1 is the maximum; inactive = score below 0.9). Conditions: primary human endothelial cells (HUVEC); actives raise or lower the signal. The method, boiled down: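 ELISA readout of surface HLA-DR on human umbilical vein endothelium, taken 24 h after chemical treatment. Gain- and loss-of-signal were both fitted relative to DMSO.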

Read-out in test [9]: Interleukin-8 (IL8), CXCL8 (gene 3576)
The test is described as follows: BSK_3C_IL8: BioMAP Diversity Plus: 3C Assay for Interleukin-8 (IL8) Biomarker Activity (AID 2283020; active = hit-call score of the fitted dose curve at least 0.9, where 1 is the maximum; inactive = score below 0.9). Conditions: primary human endothelial cells (HUVEC); actives raise or lower the signal. The procedure, abridged: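 ELISA read-out of IL-8 from human umbilical vein endothelium, measured 24 h after chemical dosing. Activity is expressed relative to DMSO negative control, with both increases and decreases fitted.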

Records with an inconclusive call do not appear. Activity calls are given as the source filed them. Rule for the calls, unless noted: active = hit-call score of the fitted dose curve at least 0.9, where 1 is the maximum; inconclusive = response in the unintended direction; inactive = score below 0.9.

Chain of Retinoic acid receptor RXR-alpha (Homo sapiens) (P19793 whole entry, looked up, the tested form may be a part): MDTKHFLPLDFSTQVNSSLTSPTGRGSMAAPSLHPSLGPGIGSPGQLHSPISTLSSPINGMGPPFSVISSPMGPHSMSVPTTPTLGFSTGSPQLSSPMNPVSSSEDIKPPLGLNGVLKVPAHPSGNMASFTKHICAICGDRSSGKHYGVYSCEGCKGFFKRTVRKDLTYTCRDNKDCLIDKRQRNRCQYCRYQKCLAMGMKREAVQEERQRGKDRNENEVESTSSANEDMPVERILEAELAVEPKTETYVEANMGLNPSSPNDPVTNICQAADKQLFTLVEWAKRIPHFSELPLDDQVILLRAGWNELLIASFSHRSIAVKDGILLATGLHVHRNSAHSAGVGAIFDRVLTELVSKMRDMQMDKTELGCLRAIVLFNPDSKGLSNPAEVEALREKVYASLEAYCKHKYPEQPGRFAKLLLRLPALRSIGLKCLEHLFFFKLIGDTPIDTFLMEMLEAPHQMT
Chain of E-selectin (Homo sapiens) (P16581 whole entry, looked up): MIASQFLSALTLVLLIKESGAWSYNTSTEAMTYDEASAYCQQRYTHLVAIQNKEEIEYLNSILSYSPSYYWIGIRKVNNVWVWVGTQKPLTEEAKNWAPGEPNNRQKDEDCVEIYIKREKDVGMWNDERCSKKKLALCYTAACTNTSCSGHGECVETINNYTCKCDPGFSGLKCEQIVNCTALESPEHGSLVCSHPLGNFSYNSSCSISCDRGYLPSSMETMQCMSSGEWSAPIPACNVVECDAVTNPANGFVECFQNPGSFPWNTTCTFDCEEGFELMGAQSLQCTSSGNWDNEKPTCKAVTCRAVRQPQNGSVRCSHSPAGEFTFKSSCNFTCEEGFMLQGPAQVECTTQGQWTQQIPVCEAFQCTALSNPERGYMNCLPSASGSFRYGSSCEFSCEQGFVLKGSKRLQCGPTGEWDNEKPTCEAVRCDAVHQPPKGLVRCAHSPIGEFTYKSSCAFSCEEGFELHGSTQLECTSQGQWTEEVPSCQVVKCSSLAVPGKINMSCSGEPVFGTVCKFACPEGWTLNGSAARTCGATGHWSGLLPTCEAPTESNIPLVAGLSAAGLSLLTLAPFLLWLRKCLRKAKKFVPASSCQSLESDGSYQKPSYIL

`Nc1nc2ccc([N+](=O)[O-])cc2s1`: the call in test [1] and in [2] was inactive.

As for `O=C(O)c1snc(Cl)c1Cl`, the compound was classed as inactive in [1] and in test [2].

For `NNc1nc(-c2ccc(N)cc2)cs1`, the result in test [1] and in [2] was inactive.

Consider `CCOC(=O)c1ccccc1OC`, for which the call in test [1] and in [2] was inactive.

Take `COc1c(Cl)c(Cl)c(Cl)c(Cl)c1Cl`: the AC50 (usually the midpoint of the concentration-response curve, whichever way the signal moves) is 29.1 µM (active) in [1] and 6.22 µM (active) in test [2]. Moreover, the compound was called inactive in test [3].

Consider `COCCCOc1ccnc(CS(=O)c2nc3ccccc3[nH]2)c1C` (stereo not given), for which the result in [1] and in test [2] was inactive.

Consider `C=CCOc1nc(OCC=C)nc(OCC=C)n1`, for which the outcome in [1] was inactive. Besides, the AC50 in test [2] was 81 µM (active).

Consider `Clc1ccc2c(c1)C(N1CCNCC1)=Nc1ccccc1O2`, for which the call in test [1] was inactive. For the same compound, in test [2], the AC50 was 55.3 µM (active).

`CCCCCCCCCCN`: the compound was classed as inactive in test [1] and in test [2].

As for `O=C1CCc2ccccc2O1`, the call in test [1] and in test [2] was inactive.

Regarding `COC(=O)Cc1cccc2ccccc12`, the compound was called inactive in test [1]. Besides, the AC50 in [2] is 55.2 µM (active).

In the case of `C=C(C)[C@@H]1CCC2=CC(=O)C[C@@H](C)[C@]2(C)C1`, the outcome in test [1] and in test [2] was inactive.

For the compound `Fc1c(F)c(F)c(Br)c(F)c1F`, the outcome in test [1] and in [2] was inactive.

As to `OCC(CO)(CO)COCC(CO)(CO)CO`, the compound was called inactive in test [1] and in test [2].

On to `C[C@H]1C[C@H]2[C@@H]3CCC4=CC(=O)C=C[C@]4(C)[C@@]3(F)[C@@H](O)C[C@]2(C)[C@@]1(O)C(=O)COP(=O)(O)O`, for which the outcome in [1] and in test [2] was inactive.

As for `CCC(=O)OCCC(C)CCC=C(C)C` (stereo not given), the compound was classed as inactive in test [1] and in [2].

As for `CCOC(=S)SSC(=S)OCC`, the compound was called inactive in test [1] and in test [2].

As for `C=C(C)C(=O)OCc1ccccc1`, the compound was classed as inactive in test [1] and in test [2].

Regarding `CC(C)(N)CO`, the compound was classed as inactive in test [1] and in [2].

As for `CCc1ccc(C=O)cc1`, the result in test [1] and in [2] was inactive.

Consider `CC(C=O)Cc1ccc(C(C)C)cc1` (stereo not given), for which the call in [1] and in test [2] was inactive.

Regarding `CN(C)CCCN`, the call in [1] and in [2] was inactive.

With `CC(C)[C@H]1CC[C@@H](C)CC1=O`, the compound was classed as inactive in test [1] and in test [2].

Regarding `Nc1cc([N+](=O)[O-])ccc1O`, the compound was called inactive in test [1], in test [2], in test [4], in test [5], in test [6] and in test [7]. Besides, in [8], the result was inactive.

Take `CCCCCCCCCCCCCC(=O)O`: the compound was called inactive in test [1] and in [3]. Further, the AC50 in test [2] is 69.7 µM (active).

Regarding `CN(CCOc1ccc(CC2SC(=O)NC2=O)cc1)c1ccccn1` (stereo not given), the outcome in test [1], in test [2], in test [3] and in test [9] was inactive. Further, the AC50 is 3.97 µM (active) in [4]; 3.97 µM (active) in [5]; 0.113 µM (active) in test [6]; 3.97 µM (active) in [7]; 9.42 µM (active) in test [8].

For `CO[Si](CCCn1c(=O)n(CCC[Si](OC)(OC)OC)c(=O)n(CCC[Si](OC)(OC)OC)c1=O)(OC)OC`, the outcome in test [1], in test [2] and in test [3] was inactive.

Regarding `O=C1CCCCCCCCCCOCCCCO1`, the compound was called inactive in test [1], in test [2] and in test [3].

As to `CCCc1ccccc1O`, the call in [1] and in test [3] was inactive. Also, in test [2], the AC50 is 65.7 µM (active).

As for `BrC1CCC(Br)C(Br)CCC(Br)C(Br)CCC1Br` (stereo not given), the outcome in [1], in test [3], in test [4] and in test [5] was inactive. The concentration at half-maximal activity (AC50) is 8.67 µM (active) in test [2], 4.64 µM (active) in test [6], 1.58 µM (active) in [7] and 3.33 µM (active) in test [8].

Take `C[C@H]1C[C@@H]2[C@H]([C@@H](O)C[C@@]3(C)[C@H]2CC[C@]3(O)C(=O)CO)[C@@]2(C)C=CC(=O)C=C12`: the compound was classed as inactive in [1], in test [2], in [3], in [4], in [5] and in [6]. Also, the outcome in [7], in [8] and in test [9] was inactive.

Consider `CC(=O)c1c(C)cc(C(C)(C)C)cc1C`, for which the result in test [1] and in [3] was inactive. The half-maximal activity concentration (AC50) in [2] was 31.4 µM (active).

Regarding `CC(C)(C)NC(N)=O`, the result in test [1], in [2] and in test [3] was inactive.

Consider `C=O`, for which the outcome in test [1], in test [2] and in test [3] was inactive.

For the compound `CCCOCC(C)O` (stereo not given), the compound was called inactive in test [1], in test [2] and in [3].

`CC(C)=CCC[C@H](C)CC=O`: the compound was classed as inactive in [1], in test [2] and in test [3].

For `CCCc1c(OCCCOc2ccc(OCC(=O)O)cc2)ccc(C(C)=O)c1O`, the result in test [1] and in test [3] was inactive. In addition, the half-maximal activity concentration (AC50) in [2] was 8.03 µM (active).

`COC(=O)c1ccc(C)cc1`: the call in test [1], in test [3], in test [4], in [5], in [6] and in [7] was inactive. Also, the outcome in test [8] was inactive. In addition, the AC50 in test [2] was 14.3 µM (active).

For `O=C(O)C[C@H](O)C[C@H](O)/C=C/c1c(C2CC2)nc2ccccc2c1-c1ccc(F)cc1`, the call in [1], in [2], in [3], in [4], in [6] and in test [8] was inactive. Besides, the AC50 in test [5] is 1.43 µM (active); in test [7], 0.551 µM (active).

As for `CC(=O)OCCC(C)CC(C)(C)C` (stereo not given), the result in test [1], in test [2], in test [3], in test [4], in test [5] and in test [6] was inactive. In addition, the outcome in test [7] and in test [8] was inactive.

`Cc1cccc(Nc2ccccc2C(=O)O)c1C`: the call in test [1], in [2] and in [3] was inactive.

As for `CC(=O)/C=C/C1=C(C)CCCC1(C)C`, the call in test [1], in test [3], in [4], in test [5], in test [6] and in test [7] was inactive. Also, in [8], the outcome was inactive. The AC50 in test [2] is 80 µM (active).

The values are drawn from PubChem BioAssay (EPA / NIEHS).
